Results published in PubChem BioAssay (NCATS).
Inconclusive results are not listed. Entries that show only a call come without a potency. Activity calls are given as the source filed them. Calls come from the whole dose curve; as a rule, active = well fitted inhibition curve with a large enough effect; inconclusive = small, poorly fitted or top-dose-only effect; inactive = flat fitted curve, though single readings scatter.

The compounds below were run against Calcium and integrin-binding protein 1 (Homo sapiens) (UniProt Q99828) (assay: Primary qHTS for Identification of Calcium Integrin Binding Protein 1 (CIB1) Competitor (AID 1508620; note: top concentration of the series differs between compounds)). Conditions: CIB1-GST / FITC-alphaIIb peptide fluorescence polarization; series mostly up to 114 µM.
Procedure, shortened: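 Fluorescence polarization competition: GST-tagged CIB1 (1 uM final) preincubated with compound 15 min at room temperature, then FITC-labelled alphaIIb peptide (100 nM final) added. After 15 min at room temperature, polarization read at Ex 480/Em 540.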

Chain of Calcium and integrin-binding protein 1 (Homo sapiens) (Q99828 whole entry, looked up): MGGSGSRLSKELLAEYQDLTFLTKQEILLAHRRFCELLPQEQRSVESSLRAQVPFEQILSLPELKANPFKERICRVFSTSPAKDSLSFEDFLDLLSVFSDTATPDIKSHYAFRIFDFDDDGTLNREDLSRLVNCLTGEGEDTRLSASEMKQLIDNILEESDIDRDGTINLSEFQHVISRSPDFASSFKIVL

SMILES | Potency
O=C(Nc1ncc(Cc2ccc(C(F)(F)F)cc2)s1)c1cnc(-c2ccccc2)[nH]1 | inactive
Cc1cc(N[S+](=O)([O-])c2ccc(NC(=O)Cc3nc4ccc(Cl)cc4[nH]3)cc2)no1 | inactive
Cc1cc(N2C(=O)c3ccccc3C2=O)no1 | inactive
Cc1cc(C=CC#N)cc(C)c1Nc1nc(Nc2ccc3c(c2)CCC3)c2[nH]cnc2n1 | inactive
O=C1Nc2ccccc2/C1=C\c1ccc(O)c(Cl)c1 | inactive
CC(=O)N1CCc2cc(-c3nc(NC(=O)Cc4ccc5c(c4)OCO5)sc3C)ccc21 | inactive
Cc1ccc(-c2ccc(=O)n(CC(=O)N(C)C(C)C(C)C)n2)cc1 (stereo not given) | inactive
Brc1cnc2nc(SCc3cccnc3)[nH]c2c1 | inactive
Cc1ccc(NS(=O)(=O)c2cc3c(cc2C)NC(=O)CO3)cc1C | inactive
COc1ccc(NC(=O)c2cccnc2)cc1S(=O)(=O)Nc1ccc(Br)cc1 | inactive
Cc1cc2c(s1)c1cnn(Cc3cc(F)ccc3C)c(=O)c1n2C | inactive
O=C1c2ccccc2C(=O)N1c1ccc2ncccc2c1 | inactive
Cc1cc(-c2nnc3n2CCCCC3)c(C)n1-c1cccc(C#N)c1 | inactive
O=S(=O)(NCC1CN(S(=O)(=O)c2ccc3c(c2)OCCO3)C1)c1c(F)cccc1F | inactive
Cc1cccc(CNc2ncnc3ccc(-c4cccc(C)c4)cc23)c1 | inactive
Cc1cc(NC(=O)Nc2nnc(-c3ccncc3)s2)ccc1Br | inactive
Fc1ccc(Nc2nc(-c3ccnc(N4CCCCC4)c3)nc3ccccc23)cc1F | inactive
c1ccc2[nH]c(-c3ccc(NCc4ccc5c(c4)OCCO5)cc3)nc2c1 | inactive
CC(=O)Nc1sc2c(c1-c1ccc(-c3nn[nH]n3)cc1)CCNC2 | inactive
FC(F)(F)c1ccc(-c2ccc(CNc3nc(-c4ccccc4C(F)(F)F)nc4ccccc34)cc2)cn1 | inactive

SMILES | Potency
Fc1cnc(-c2ccccc2C(F)F)nc1NCc1ccc(-n2ccnn2)cc1 | inactive
O=C(NCCc1nc2ccccc2n1CCOc1ccccc1F)C1CCCCC1 | inactive
Fc1cccc(Nc2nc(-c3ccncc3)nc3ccccc23)c1 | inactive
COc1cc(OC)cc(-c2csc(N3CCC(C(N)=O)CC3)n2)c1 | inactive
Oc1cc(NCc2ccc(F)cc2)cc2cccnc12 | inactive
COc1cccc(C2=Nn3c(nnc3-c3ccc(OC)c(OC)c3)SC2)c1 | inactive
CCc1ccccc1C(=O)N1CCc2cc(-c3nc(NC(=O)Cc4ccc5c(c4)OCO5)sc3C)ccc21 | inactive
Oc1cc(NCCc2cccnc2)cc2cccnc12 | inactive
Cc1cc(NC(=O)Nc2nnc(-c3cccnc3)s2)ccc1Br | inactive
Cc1cc2c(s1)c1cnn(Cc3cc(F)cc(F)c3)c(=O)c1n2C | inactive
CCc1nnc2sc(-c3ccc(C)c(NC(=O)c4ccc(-c5cccc(Cl)c5)o4)c3)nn12 | inactive
O=C(Nc1ccc(Cl)c(C(F)(F)F)c1)Nc1nnc(-c2ccncc2)s1 | inactive
Cc1ccc(C2=NN(CC(=O)N(C)C(C)c3ccco3)C(=O)C2)cc1 (stereo not given) | inactive
COc1cc(-c2ccc3ncnc(NCCc4cnc[nH]4)c3c2)cc(OC)c1OC | inactive
CN(C)c1ccc2c(=O)n3nc(Nc4ccc5c(c4)CCC5)sc3nc2c1 | inactive
COCCNc1ccc(NC(=O)c2cccs2)cn1 | inactive
O=C(CNC(=O)c1cccc(Cl)c1)OC(C(=O)Nc1cc(C(F)(F)F)ccc1Cl)c1ccccc1 (stereo not given) | inactive
COc1cccc(C2c3c(ncn(-c4ccccc4OC)c3=N)Oc3ccc4ccccc4c32)c1 (stereo not given) | inactive
O=[S+]([O-])(c1ccc2c(c1)OCCO2)N1CCN([S+](=O)([O-])c2ccccc2Br)CC1 | inactive
Cc1cc2c(s1)c1cnn(Cc3cccc4cccnc34)c(=O)c1n2C | inactive
